cytoskel mod = modifiers of F-actin cytoskeleton organization, primary screen, imaging, HUVEC, phalloidin staining, high-content imaging. 91,000 compounds, 0.18% hits. AID 836, 2007. HUVEC TNFa F-actin phalloidin imaging. inhibition, % at 2 µM;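 active = inhibition above the batch mean plus 3 SD and confirmed as a hit by visual image inspection, cut at about 30% in these data, passing the limit was not always enough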
E-sel TNF inh = E-selectin induction blockers in HUVEC – imaging, immunofluorescence, high content, primary screen. HUVEC TNFa-induced E-selectin immunofluorescence. inhibition, % at 2 µM. 120,000 compounds, 0.71% hits;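 active = inhibition above the batch mean plus 3 SD, and confirmed as a hit on visual image review, cut at about 43% in these data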;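 note: 0% = TNF-stimulated DMSO wells and 100% = unstimulated control wells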
VCAM1 TNFa inh = inhibitors of TNFa-induced VCAM1 expression, primary screen, imaging, HUVEC, TNFa stimulus, immunofluorescence; HUVEC TNFa-induced VCAM-1 immunofluorescence, high-content imaging; inhibition, % at 2 µM; 95,000 compounds, 0.48% hits;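 active = inhibition above the batch mean plus 3 SD, with images confirmed as a hit by eye, cut at about 37% in these data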;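 note: 0% = TNF-stimulated DMSO wells and 100% = unstimulated control wells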
TNFa cytotox = cytotoxicity in TNFa-stimulated HUVEC, primary screen, cytotoxicity control for VCAM1 expression modulator project, imaging, Hoechst nuclei count; HUVEC TNFalpha-stimulated, Hoechst cell count; cell count reduction, % at 2 µM; 93,000 compounds, 0.17% hits;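 active = cell count reduction exceeding the screen mean by over 5 SD, scaled to untreated wells per plate, cut at about 78% in these data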;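 note: cells counted after 24 h of TNF alpha exposure following the 1 h pretreatment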
Active calls of the source: *; . = no result given. In the library only some 1.1% were active in any assay of this set; here they are far more common.

SMILES	cytoskel mod	E-sel TNF inh	VCAM1 TNFa inh	TNFa cytotox
CCCOC(=O)C1C2C=C[C@]3(CN(CCc4ccccc4)C(=O)[C@H]13)O2 (stereo partly specified)	6.2	.	93.0*	81.5*
Cc1cccc(CSc2nnc(-c3cccs3)n2Cc2ccco2)c1	0.5	9.5	10.6	-18.8
CCc1cccc(C)c1NC(=S)N(Cc1cccnc1)Cc1ccco1	.	11.7	.	.
CCc1c(C)nc2ncnn2c1N1CCC(C(=O)N2CCN(c3ccc(F)cc3)CC2)CC1	10.3	55.3*	-18.6	-60.2
Cc1c(N)cc(C(=O)N2CCOCC2)cc1[N+](=O)[O-]	.	3.3	.	.
COc1ccc(C2C(C#N)=C(SCC(=O)Nc3ccc(C)cc3)NC3=C2C(=O)CC(C)(C)C3)cc1 (stereo unspecified)	6.3	65.7*	-7.3	-6.4
Cc1ccc(CCc2nnc(SCC(=O)Nc3cccc(Cl)c3)n2-c2ccccc2)o1	.	18.9	.	.
COC(=O)c1cccc(NC(=O)c2cccs2)c1C	.	13.9	17.8	11.2
CC(Oc1ccc(Br)cc1)C(=O)NCc1ccccn1 (stereo unspecified)	.	1.0	.	.
COc1ccc(/C=C(/C#N)C(=O)Nc2cccc([N+](=O)[O-])c2)cc1C(=O)O	.	-9.3	.	.
Cc1cc(-n2nc(C)cc2C)nc(NS(=O)(=O)c2ccccc2)n1	.	58.5*	.	.
Cc1cccc(C(=O)N/N=C/c2ccc(OC3CSC3)cc2)c1	-2.9	-25.8	4.8	-10.4
O=C(N/N=C/C(Br)=C\c1ccccc1)c1n[nH]c2c1CCC2	-9.7	57.0	91.4*	68.9
COc1ccccc1N1CCN(c2cc(N3CCCC3)nc(C)n2)CC1	-27.6	100.0*	12.1	28.7
O=C(COC(=O)CNC(=O)c1ccco1)Nc1ccccc1OC(F)F	.	2.5	.	.
CC(=O)N1CCN(Cc2nc3cc(NC(=O)c4ccccc4)ccc3n2C)CC1	-3.2	4.6	25.9	-5.8
O=C(Oc1ccc(/C=N/O)cc1)c1ccccc1	-16.3	-20.2	-0.3	-16.1
Cc1nc(-c2cccnc2)sc1C(=O)Nc1ccc(C(F)(F)F)cc1	23.2	9.7	-0.3	17.7
Cc1[nH]n(-c2nc(-c3ccc(Cl)cc3)cs2)c(=O)c1N=Nc1ccc(O)cc1	.	19.5	.	.
Cc1csc(-c2cnn(-c3ccccc3)c2NC(=O)c2cccc(C(F)(F)F)c2)n1	-5.1	.	11.2	-13.0
O=C(O)C1CC=CCC1C(=O)N1CCc2ccccc21 (stereo unspecified)	-17.4	-15.2	16.4	5.0
O=C(c1cc(-c2ccncc2)nc2ccc(Br)cc12)N1CCN(c2ccccn2)CC1	84.4*	-17.6	100.0*	.
O=C1Nc2ccc(S(=O)(=O)N3CCCC3)c3cccc1c23	-2.1	18.4	-14.3	-12.5
Cc1nnc(SCC(=O)Nc2ccc3c(c2)OCCO3)n1N	-11.2	12.0	1.1	-16.9
Cc1ccc(-n2c(=O)c3c4c(sc3n(Cc3cc(=O)n5ccccc5n3)c2=O)CCC4)cc1C	.	89.8*	.	.
SMILES	cytoskel mod	E-sel TNF inh	VCAM1 TNFa inh	TNFa cytotox
Cc1ccc(CSc2nc3nc(C)cc(C)c3c(=O)[nH]2)cc1	.	1.9	.	.
Cc1cc(N2CC(C(=O)O)CC2=O)ccc1Br (stereo unspecified)	-8.4	-12.5	62.4	92.0*
COc1ccc(-c2nc(C#N)c(NCCCN(C)C)o2)cc1OC	35.3	16.6	96.6*	-34.4
Cc1ccc2c(c1)C(c1ccc(F)cc1)N(C(=O)c1cc3ccccc3oc1=O)CC(=O)N2 (stereo unspecified)	.	94.8*	.	.
O=C(CN1CCN(c2nc(-c3ccc(F)cc3)cs2)CC1)Nc1ccc2c(c1)OCO2	0.6	.	88.0*	13.0
Cc1ccc2nsnc2c1NC(=O)c1cccnc1Cl	.	-9.2	.	.
Cc1ccc(N/N=C/c2ccc(N3CCOCC3)cc2)cc1C	25.8	-6.1	67.2*	.
CC[C@H](C)[C@@H]1NC(=O)c2cc([N+](=O)[O-])cc(I)c2NCC[C@@H](C(N)=O)NC(=O)[C@H](CCCN=C(N)N)NC1=O	.	83.5*	.	.
O=C(CSc1nc2ccccc2c(=O)n1-c1ccccc1)NC(=O)CN1CCCC1=O	.	-2.4	.	.
O=C(c1cn(-c2ccccc2)nc1-c1cccc([N+](=O)[O-])c1)N1CCCCC1	.	22.2	.	.
COc1ccc2nc(NC(=O)C(NS(=O)(=O)c3cccc4nsnc34)C(C)C)sc2c1 (stereo unspecified)	-9.3	1.3	13.3	86.0*
C/C(=N\Nc1cccc2cccnc12)c1ccccc1O	.	72.2*	.	.
N#Cc1nc(-c2ccco2)oc1N1CCN(c2ccccc2)CC1	4.0	.	-17.7	-19.8
Cc1ccc2nc(Cl)c3cc(C(=O)NCCCN4CCCC4)sc3c2c1	.	-8.7	.	.
Cc1ccccc1CN1C(=O)C2(OCCCO2)c2ccccc21	64.5*	-5.4	4.7	-29.6
CCCNC(=O)C1CCN(S(=O)(=O)c2c(C)noc2/C=C\c2ccc(OC)cc2)CC1	-13.7	76.2*	-1.0	2.2
CCOc1ccc(NC(=O)NC23CC4CC(CC(C4)C2)C3)cc1	.	11.2	.	.
COc1ccc(Cl)c(NC(=O)Nc2c(C)n(-c3ccccc3)c(=O)n2C)c1	-5.2	-31.9	94.0*	9.2
O=C(NCc1ccccc1)N1CCN(c2ccc(F)cc2)CC1	6.0	-47.5	-6.5	-31.7
CCOC(=O)c1cc2c(=O)n3ccccc3nc2n(CCCOC)c1=NC(C)=O	4.1	-12.5	-0.2	-8.8
CN1C(=O)C2(NCCc3c2[nH]c2ccccc32)c2ccccc21 (stereo unspecified)	-2.9	12.4	53.4*	.
COc1ccc(NC(=O)/C(Cl)=C(/Cl)S(=O)Cc2ccc(Cl)cc2)cn1 (stereo unspecified)	.	99.9*	.	.
Cc1ccc(N/N=C/c2ccc3c(c2)OCCO3)cc1Cl	.	-7.2	.	.
CCc1ccc(NC(=O)C2CC=CCC2C(=O)O)cc1 (stereo unspecified)	10.5	20.1	15.8	34.7
COc1ccc(NC(=S)N/N=C/c2cccn2Cc2ccc(F)cc2)cc1	.	1.3	.	.
SMILES	cytoskel mod	E-sel TNF inh	VCAM1 TNFa inh	TNFa cytotox
CCn1c(SCC(=O)NC(C)c2ccccc2)nc2ccccc21 (stereo unspecified)	-8.5	-26.7	62.7*	28.5
O=[N+]([O-])c1ccc(Sc2nc3ccccc3o2)c([N+](=O)[O-])c1	-19.5	38.3	73.2*	34.8
Cc1ccc(-c2nn(-c3ccccc3)cc2CN(Cc2ccccc2)C(=O)c2ccco2)o1	1.4	-18.7	1.9	-14.5
COc1cccc(CNc2ccc(F)c(Cl)c2)c1	-1.7	100.0*	13.5	5.8
O=C(CNS(=O)(=O)c1ccccc1)NCc1cccnc1	.	-4.0	.	.
O=C(CSCc1cccc(Br)c1)N/N=C/c1ccc2c(c1)OCO2	-4.1	9.8	18.1	27.6
Oc1ccc(N2CCN(c3ncnc4sc(-c5ccccc5)cc34)CC2)cc1	.	99.9*	.	.
CS(=O)(=O)C1=NSC2=NC(=O)/C(=C\c3cccn3-c3ccc(Cl)cc3)C(=N)N21	.	99.9*	.	.
O=C(Nc1ccc(F)cc1)N1CCOCC1	36.1	76.7*	-3.1	-3.7
COc1cccc(-n2nc(C#N)c(Cl)cc2=O)c1	.	97.7*	.	.
O=C(NCC1CCCO1)c1cc(C(=O)c2ccc(Cl)cc2Cl)c[nH]1 (stereo unspecified)	.	-61.5	.	.
